Experimental findings from PubChem BioAssay (NCATS) are described below.

“And” between values parts separate entries of the source, which are not always exact repeats. Equal values may be shown once. Records with an inconclusive call do not appear. The source made the active and inactive calls. Calls come from the whole dose curve; as a rule, active = well fitted curve in the direction sought with a large enough effect; inconclusive = small, poorly fitted or top-dose-only effect, or another doubt; inactive = no such curve, though single readings can be large or run the other way.
% is set by controls: 0 for no effect and ±100 for the full control effect; potency is the fitted concentration of half-maximal effect.

The assay is described as follows: qHTS Assay for Identifying Gametocytocidal Compounds (AID 743244).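 For max response: actives lower the fluorescent signal which means gametocytes are killed.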 Particulars: P. falciparum 3D7 stage III-V gametocytes, alamarBlue, 72 h; max response: stronger effect = lower value. In short, it runs like this: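 Compounds are pinned into medium, gametocytes (stage III–V, 3D7, 20,000 cells/well) added, and plates held 72 h at 37 °C in 5% CO2. AlamarBlue follows for 24 h before fluorescence reading.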
(In qHTS, concentration-response curves come from the screen itself.)
On to `Brc1c(Br)c(Br)c2n[nH]nc2c1Br`, for which the max response is 10.7% (inactive).

On to `Nc1ccc(C(=O)O)c(O)c1`, for which the max response was 1.29% (inactive).

Take `Cc1c(C(=O)O)c(O)cc2c1C(=O)c1c(O)c([C@@H]3O[C@H](CO)[C@@H](O)[C@H](O)[C@H]3O)c(O)c(O)c1C2=O`: the max response is -1.02% (inactive).

For `Cc1nc2sccn2c(=O)c1CCN1CCC(=C(c2ccccc2)c2ccc(F)cc2)CC1`, the max response was 35.1% (inactive).

As for `Clc1ccccc1-c1nc(-c2ccncc2)no1`, the max response is 20.9% (inactive).

In the case of `C[C@@H](CN1CCC(Cc2ccccc2)CC1)[C@@H](O)c1ccc(O)cc1`, the max response is 31% (inactive).

Regarding `CC(=O)[C@]1(O)Cc2c(O)c3c(c(O)c2[C@@H](O[C@H]2C[C@H](N)[C@H](O)[C@H](C)O2)C1)C(=O)c1c(O)cccc1C3=O`, the Potency was 5.62 µM (active).

For the compound `CC(C)Cc1ccc([C@H](C)C(=O)O)cc1`, the max response is -6.28% (inactive) and 20.5% (inactive).

In the case of `CCCCN1CCC(n2c(=O)[nH]c3ccccc32)CC1`, the max response is 5.22% (inactive).

For `CCCCC#Cc1nc(NC)c2ncn([C@@H]3O[C@H](CO)[C@@H](O)[C@H]3O)c2n1`, the max response is 34.4% (inactive).

For `Oc1cc(O)cc(/C=C/c2ccc(O)c(O)c2)c1`, the max response is 42.8% (inactive).

As to `COc1ccccc1N1CCN(CCN(C(=O)c2ccc(I)cc2)c2ccccn2)CC1`, the max response is 4.76% (inactive).

For the compound `CC(C)NC[C@H](O)COc1cccc2[nH]ccc12`, the max response was 4.63% (inactive).

In the case of `CCCCCCCCCCCCCCCCCCNC(=O)OCC(COP(=O)([O-])OCC[n+]1ccsc1)OC` (centres undefined), the max response is 12.3% (inactive).
